Test results from PubChem BioAssay.
Records with an inconclusive call do not appear. The source made the active and inactive calls.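 How the source made its calls, unless noted: active means viability loss from added drug above about 55%, and viability with drug at most 40%, in both replicates (limit read from the data, passing the limit was not always enough); inconclusive means both conditions met in only one replicate; inactive means neither replicate meets both conditions.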

Experiments:
[1] = Her2 expression decrease, cell viability multiplex – SKBR3 breast tumor cells, AlphaScreen, ATP viability, primary screen (AID 461;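 active means Her2 level under about 52% in both replicate screens, with viability over 70% of control, limit read from the data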;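 on Her2 level: lower value means less Her2 protein in the cells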;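 on viability: percent of carrier control wells set as 100% viability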); conditions: SKBR3 Her2 protein level, 18-24 h, measured here: SKBR3 viability, ATP luminescence, at 10 µM
[2] = target: Receptor tyrosine-protein kinase erbB-2 (Homo sapiens) (UniProt P04626); assay: as above; conditions: 18-24 h, at 10 µM, stronger effect = lower value
Chain of Receptor tyrosine-protein kinase erbB-2 (Homo sapiens) (P04626 whole entry, looked up): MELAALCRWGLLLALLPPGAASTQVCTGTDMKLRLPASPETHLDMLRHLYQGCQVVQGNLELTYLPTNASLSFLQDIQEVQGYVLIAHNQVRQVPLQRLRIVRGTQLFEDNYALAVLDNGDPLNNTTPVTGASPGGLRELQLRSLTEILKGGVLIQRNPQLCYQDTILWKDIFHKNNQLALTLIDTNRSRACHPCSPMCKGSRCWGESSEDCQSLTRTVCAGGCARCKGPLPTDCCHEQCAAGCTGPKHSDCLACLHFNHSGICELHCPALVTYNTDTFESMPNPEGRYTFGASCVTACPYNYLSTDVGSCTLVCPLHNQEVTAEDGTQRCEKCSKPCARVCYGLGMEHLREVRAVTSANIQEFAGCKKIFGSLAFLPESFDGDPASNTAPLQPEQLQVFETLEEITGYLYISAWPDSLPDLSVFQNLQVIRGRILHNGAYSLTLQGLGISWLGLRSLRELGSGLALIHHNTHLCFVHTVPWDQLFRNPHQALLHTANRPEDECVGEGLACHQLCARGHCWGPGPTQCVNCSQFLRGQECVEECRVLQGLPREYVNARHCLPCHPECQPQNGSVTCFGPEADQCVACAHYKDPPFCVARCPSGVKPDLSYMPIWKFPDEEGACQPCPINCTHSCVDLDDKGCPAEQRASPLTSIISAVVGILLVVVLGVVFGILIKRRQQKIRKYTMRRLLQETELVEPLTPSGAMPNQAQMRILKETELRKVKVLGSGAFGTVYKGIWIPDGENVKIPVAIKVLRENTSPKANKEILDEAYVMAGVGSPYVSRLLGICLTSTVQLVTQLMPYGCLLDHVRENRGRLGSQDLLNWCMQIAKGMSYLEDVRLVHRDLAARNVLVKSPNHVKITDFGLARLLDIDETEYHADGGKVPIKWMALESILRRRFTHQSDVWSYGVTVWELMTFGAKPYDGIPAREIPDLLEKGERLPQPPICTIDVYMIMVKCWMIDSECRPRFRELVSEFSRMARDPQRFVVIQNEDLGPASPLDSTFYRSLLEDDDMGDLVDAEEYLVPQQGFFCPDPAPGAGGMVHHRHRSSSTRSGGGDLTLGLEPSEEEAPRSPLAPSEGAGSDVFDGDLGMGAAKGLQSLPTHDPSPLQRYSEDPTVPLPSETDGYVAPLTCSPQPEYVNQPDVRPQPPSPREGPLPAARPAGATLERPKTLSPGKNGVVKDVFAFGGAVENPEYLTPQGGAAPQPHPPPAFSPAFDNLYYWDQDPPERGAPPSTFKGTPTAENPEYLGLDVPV

[3] = reduced viability of SK-BR-3 breast cancer cells – cell-based, 24 h, human, pilot screen (AID 572;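 active means viability at or below 10% of carrier control in both of two separate runs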;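 further: compound exposure lasted between 18 and 24 h rather than exactly 24 h; 100% = carrier-treated control wells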); conditions: SK-BR-3 viability, CellTiter-Glo luminescence, at 10 µM, stronger effect = lower value
[4] = HUVEC growth inhibition – cell-based, human, primary screen (AID 575;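 active means viability at or below 30% in both replicate assays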;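 further: 100% = median of untreated cell wells with 0.1% DMSO on each plate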); conditions: HUVEC proliferation, CellTiter-Glo luminescence, 72 h; at 10 µM; stronger effect = lower value
[5] = H69AR cell proliferation blockers – human, duplicate replicates, primary screen (AID 580;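 active means viability at or under a set limit in both replicates, limit being median viability minus 3 SD, cut at about 48% in these data, passing the limit was not always enough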;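 further: 100% = mean luminescence of untreated wells and 0% = no signal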); conditions: H69AR lung tumor cells viability, ATP luminescence, 72 h; at 10 µM; stronger effect = lower value
[6] = MRP1 drug-resistance reversers in H69AR cells – cell-based, doxorubicin co-treatment, pilot screen (AID 601); conditions: CellTiter-Glo, 72 h, at 10 µM; for differential viability (reversal): stronger effect = higher value
[7] = yeast transport mutant growth inhibition pilot in 384-well plates, post-Golgi transport modulator project (AID 636; in the data active means inhibition above about 31%); conditions: absorbance 615 nm, about 18 h, stronger effect = higher value
[8] = growth suppression of yeast trafficking mutant, preliminary HTS, modulators of trafficking downstream of Golgi apparatus project, 1536-format plate, OD 615 nm (AID 637; in the data active means inhibition above about 30%); conditions: yeast transport mutant growth, absorbance 615 nm, 18 h; stronger effect = higher value
[9] = S. cerevisiae growth inhibition in permissive medium (OD615), pilot counter-assay for S. cerevisiae lifespan shortening project, permissive growth control (AID 705;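 active means growth inhibition above 25% in both replicates, a cutoff set 3 SD above the mean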); conditions: OD615, 24 h, at 10 µM, stronger effect = higher value
[10] = S. cerevisiae growth inhibition in restrictive medium, OD615, pilot screen, restrictive growth control, yeast lifespan reduction project (AID 706;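 active means growth inhibition above a set limit, 3 SD over mean compound inhibition, in both replicates, cut at about 43% in these data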;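 further: modified DeaD lifespan yeast strain shifted to restrictive glucose medium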); conditions: OD615, 48 h, at 10 µM, stronger effect = higher value
[11] = doxorubicin toxicity protection in MRP-1 cells – H69AR cells, CellTiter-Glo, duplicate, MRP-1 activator project, pilot screen (AID 807;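 active means viability increase at or above a cutoff of the median across tested compounds plus 3 SD, cut at about 8.5% in these data, passing the limit was not always enough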;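 further: compound pretreatment 18-22 h then 72 h combined with doxorubicin; 0% = doxorubicin alone and 100% = vehicle without doxorubicin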); conditions: H69AR viability with doxorubicin, CellTiter-Glo luminescence; at 10 µM; stronger effect = higher value
[12] = viability of HCT116 without oncogenic beta-catenin – human colon tumor cells, pilot screen (AID 823;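 active means cell viability at or below a set limit in both duplicate runs, the limit being the all-compound median minus 4 SD, cut at about 23% in these data, passing the limit was not always enough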;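 further: 0% = wells killed by 20 µM Hyamine and 100% = untreated DMSO cell wells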); conditions: HCT116 beta-catenin knockout viability, CellTiter-Glo, 60 h; at 10 µM; stronger effect = lower value
[13] = viability of PTEN-null HCT116 cells – cell-based, HCT116 clonal line, CellTiter-Glo, pilot screen (AID 824;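 active means viability at or below 27.92% in each of two runs, the all-compound median minus 4 SD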;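 further: 0% = 20 µM Hyamine control and 100% = vehicle cell control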); conditions: HCT116 PTEN-deleted viability, 60 h, at 10 µM, stronger effect = lower value
[14] = RAM pathway blockade in budding yeast – dse1pr::URA3 reporter, 5-FOA selection, pilot screen (AID 869;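 active means inhibition over a set limit, the all-compound mean plus 3 SD, in both replicate runs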;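 further: 0% = DMSO wells with no growth and 100% = 10 µM 1-NA-PP1 with full growth; RAM network block rescues cells from 5-FOA so hits raise OD615 growth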); conditions: S. cerevisiae dse1pr::URA3 5-FOA growth, OD615, 2 d; at 10 µM; stronger effect = higher value; strain carries analog-sensitive mutant Cbk1 kinase
[15] = RAM signaling pathway blockade in yeast – S. cerevisiae, Pdr1DBD-CYC8 efflux-inhibited sensitized strain, primary screen (AID 1298;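 active means RAM network inhibition above 8.4% in each of two replicates, 3 SD over the compound average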;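 further: 0% = DMSO untreated cells without growth and 100% = 10 µM 1-NA-PP1 full growth; higher means more yeast growth rescued from 5-FOA killing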); conditions: S. cerevisiae cbk1-as DSE1-URA3 strain, 5-FOA growth OD615, 2 d; at 50 µM; stronger effect = higher value
[16] = H69AR cells + 2 uM doxorubicin, measured here: viability with 2 uM doxorubicin, stronger effect = lower value
[17] = H69AR cells, compound alone cytotoxicity

Row | SMILES | viability [1] [%] | Her2 level [2] | viability [3] | viability [4] | viability [5] | differential viability (reversal) ([6]; H69AR cells + 2 uM doxorubicin) | viability [6, 16] [%] | viability [6, 17] [%] | inhibition [7] | inhibition [8] | growth inhibition [9] | growth inhibition [10] | viability increase [11] | viability [12] | viability [13] | inhibition [14] | RAM network inhibition [15]
1 | CCCSc1nnc2nc3c(nn12)c1ccccc1n3C | 86 | 85.5% (inactive) | 86% (inactive) | 98.9% (inactive) | 89.3% (inactive) | 2.42% (inactive) | 86.9 | 89.3 | -0.27% (inactive) | 7.21% (inactive) | 3.75% (inactive) | 2.38% (inactive) | -4.48% (inactive) | 105% (inactive) | 97% (inactive) | 1.27% (inactive) | 0.96% (inactive)
2 | CCCCn1c(CN2CCN(c3ccc(F)cc3)CC2)nc2c1c(=O)n(C)c(=O)n2C | 98 | 93% (inactive) | 98% (inactive) | 66.9% (inactive) | 95.5% (inactive) | -3.86% (inactive) | 99.3 | 95.5 | -3.33% (inactive) | -5.74% (inactive) | -8.42% (inactive) | -1.05% (inactive) | -0.4% (inactive) | 80.3% (inactive) | 85.8% (inactive) | 1.07% (inactive) | 3.49% (inactive)
3 | COc1ccc(CNC(=O)c2ccc(CN3CCOCC3)cc2)cc1 | 116 | 93.5% (inactive) | 116% (inactive) | 99.8% (inactive) | 92.1% (inactive) | 12.5% (inactive) | 79.6 | 92.1 | -4% (inactive) | 4.52% (inactive) | -8.78% (inactive) | -16.6% (inactive) | -0.28% (inactive) | 96.4% (inactive) | 105% (inactive) | 1.33% (inactive) | 0.16% (inactive)
4 | Cn1nnnc1SCC(=O)N1CCN(c2ccccc2)CC1 | 94.5 | 122% (inactive) | 94.5% (inactive) | 97.4% (inactive) | 87.7% (inactive) | 8.86% (inactive) | 78.8 | 87.7 | 1.92% (inactive) | -6.33% (inactive) | -0.355% (inactive) | -1.68% (inactive) | -0.97% (inactive) | 93.1% (inactive) | 99.6% (inactive) | 0.735% (inactive) | 1.14% (inactive)
5 | CN1CCN(C(=O)c2ccc(CS(=O)(=O)c3c(Cl)cccc3Cl)o2)CC1 | 98.5 | 88.5% (inactive) | 98.5% (inactive) | 97.4% (inactive) | 94.3% (inactive) | 8.46% (inactive) | 85.8 | 94.3 | -2% (inactive) | -2.46% (inactive) | -7.05% (inactive) | -12% (inactive) | 0.72% (inactive) | 103% (inactive) | 96% (inactive) | 1.41% (inactive) | 0.22% (inactive)
6 | Cc1c(C#N)c2ncnc(-c3ccccc3)c2n1-c1ccccc1 | 106 | 101% (inactive) | 106% (inactive) | 85.5% (inactive) | 71.8% (inactive) | 52.5% (inactive) | 19.3 | 71.8 | -3.64% (inactive) | -4.92% (inactive) | -10.9% (inactive) | -15.3% (inactive) | -5.64% (inactive) | 91% (inactive) | 85.9% (inactive) | 0.395% (inactive) | 5.06% (inactive)
7 | Cc1cc(C)c(C(=O)Nc2ccc(S(=O)(=O)Nc3onc(C)c3C)cc2)c(C)c1 | 110 | 100% (inactive) | 110% (inactive) | 79.5% (inactive) | 93.4% (inactive) | 6.5% (inactive) | 86.9 | 93.4 | -6.27% (inactive) | -1.48% (inactive) | -15% (inactive) | -9.75% (inactive) | 2.97% (inactive) | 93.3% (inactive) | 95.3% (inactive) | 2.68% (inactive) | 10.4% (inactive)
8 | CCOc1cccc(OCCCCn2ccnc2)c1 | 87 | 75.5% (inactive) | 87% (inactive) | 97.3% (inactive) | 85.4% (inactive) | -3.44% (inactive) | 88.8 | 85.4 | 3.92% (inactive) | -2.46% (inactive) | -3.35% (inactive) | -16.8% (inactive) | -0.4% (inactive) | 49% (inactive) | 62.3% (inactive) | 2.19% (inactive) | 1.84% (inactive)
9 | Cc1nc2ccc(S(=O)(=O)NC(C(=O)Nc3nccs3)C(C)C)cc2s1 (stereo not drawn) | 87 | 93% (inactive) | 87% (inactive) | 91.6% (inactive) | 95.7% (inactive) | 5.42% (inactive) | 90.3 | 95.7 | 0.13% (inactive) | -0.17% (inactive) | -5.25% (inactive) | 2.78% (inactive) | -1.85% (inactive) | 101% (inactive) | 104% (inactive) | 1.99% (inactive) | 1.91% (inactive)
